PubChem BioAssay (NCATS)
Results filed as inconclusive are left out. Active and inactive are the calls of the source. Calls come from the whole dose curve; as a rule, active = well fitted curve in the direction sought with a large enough effect; inconclusive = small, poorly fitted or top-dose-only effect, or another doubt; inactive = no such curve, though single readings can be large; an effect the other way counts as inactive or inconclusive.

Each compound was assayed against Aldehyde dehydrogenase, mitochondrial (Homo sapiens) (UniProt P05091) (assay: qHTS for Inhibitors of the Aldehyde Dehydrogenase Family (ALDH2) Primary screen (AID 2061308;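 note: plate controls were vehicle for no effect and reference inhibitor for full effect; nearly all actives have a fitted effect of over 55% in size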)). Settings: ALDH2 enzyme inhibition qHTS, 1536-well; series mostly up to 56 µM; activity change, negative = inhibition: at the top concentration.

SMILES | activity change, negative = inhibition
O=C1NC(=O)/C(=C/c2cccn2-c2ccc(P(=O)(O)O)cc2)N1 | -12.3% (inactive)
O=C(Nc1ccc2c(c1)OCCO2)c1ccc(-c2nc3ccccc3[nH]2)cc1 | 0.675% (inactive)
Cc1noc(C)c1C(=O)N1CCC2(CCCN(C(c3ccccc3)c3ccccc3)C2)CC1 | -16.4% (inactive)
Cc1cc(NS(=O)(=O)c2ccc(NC(=O)Cc3ccc(Cl)c(Cl)c3)cc2)on1 | -9.49% (inactive)
CC(=O)C1CCN(c2ncc(-c3ccc4c(c3)OCCCO4)s2)CC1 | 2.22% (inactive)
Cc1cccc(-n2cnc3cc(C(=O)N4CCN(C)CC4)ccc32)c1 | -15.6% (inactive)
Cc1cc2c(s1)c1cnn(Cc3cc(OC(F)(F)F)ccc3F)c(=O)c1n2C | 12.2% (inactive)
NCCC(=O)Nc1cccc(-c2nn3c(=O)cc(N4CCNCC4)nc3s2)c1 | 11.3% (inactive)
C[C@@H]1O[C@@H](O[C@@H]2[C@@H](O)[C@H](O[C@H]3CC[C@@]4(C)C(CC[C@]5(C)C4CC=C4[C@@H]6CC(C)(C)CC[C@]6(C(=O)O[C@@H]6O[C@H](CO)[C@@H](O)[C@H](O)[C@H]6O)CC[C@]45C)C3(C)C)O[C@H](C(=O)O)[C@H]2O)[C@H](O)[C@H](O)[C@H]1O (stereo partly drawn) | -3.98% [at 16.9 µM] (inactive)
Cc1cccc(-n2cnc3cc(C(=O)N4CCCC4)ccc32)c1 | -1.54% (inactive)
Cc1ccc(-c2ccc(=O)n(CCNCCc3ccccc3)n2)cc1 | -19.8% (inactive)
CCOC(=O)c1cccc(NC(=O)Nc2nnc(-c3ccncc3)s2)c1 | -0.112% (inactive)

Each compound was assayed against Retinaldehyde dehydrogenase 3 (Homo sapiens) (UniProt P47895) (assay: qHTS for Inhibitors of the Aldehyde Dehydrogenase Family (ALDH1A3) Primary screen (AID 2061315;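 note: plate controls were DMSO vehicle for no effect and reference inhibitor for full effect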)). Settings: ALDH inhibition qHTS; series mostly up to 56 µM; activity change, negative = inhibition: at the top concentration.

SMILES | activity change, negative = inhibition | Potency
FC(F)(F)c1ccccc1-c1nc(NCc2ccc(C3CCCCC3)cc2)c2ccccc2n1 | 2.47% (inactive) | 
O=C1CCc2cc([S+](=O)([O-])NC3CCOCC3)ccc2N1 | -3.08% (inactive) | 
O=C(Nc1cccc(C(F)(F)F)c1)c1cccs1 | -1.49% (inactive) | 
COc1ccnc(NC(=S)N2CCN(c3ncc(C(F)(F)F)cc3Cl)CC2)c1 |  | inactive
COc1cccc(Cn2ncc3c4sc(C)cc4n(C)c3c2=O)c1 | 4.74% (inactive) | 
Clc1ccccc1-c1ccc2ncnc(NCc3cccs3)c2c1 | -0.0352% (inactive) | 
Cc1cc(C)n2ncc(C(=O)NCc3ccco3)c2n1 | -3.41% (inactive) | 
Cc1ccc(S(=O)(=O)n2cc(C(=O)Nc3ccc(-c4ccccc4)cc3)c3ccccc32)cc1 | 5.52% (inactive) | 
CC(=O)O[C@@H]1C[C@]2(C)[C@@]3(CCC4[C@@]5(C)CC[C@H](O[C@@H]6O[C@H](C(=O)O)[C@@H](O)[C@H](O[C@@H]7O[C@H](CO)[C@H](O)[C@H](O)[C@H]7O[C@@H]7O[C@@H](C)[C@H](O)[C@@H](O)[C@H]7O[C@@H]7OC[C@](O)(CO)[C@H]7O)[C@H]6O[C@@H]6O[C@H](CO)[C@H](O)[C@H](O)[C@H]6O)C(C)(C)C5CC[C@]42C)O[C@@H](O)[C@]12C3CC(C)(C)[C@@H](OC(=O)/C=C/c1ccc(O)c(O)c1)[C@@H]2OC(=O)/C=C/c1ccccc1 (stereo partly drawn) | 17.4% [at 11.2 µM] (inactive) | 
Cc1cc2c(s1)c1cnn(Cc3cc(F)cc(F)c3)c(=O)c1n2C | -0.829% (inactive) | 
O=S1(=O)N=C(OCc2ccccc2)c2ccccc21 | -0.207% (inactive) | 
Cc1cc(N[S+](=O)([O-])c2ccc(NC(=O)Cc3ccc(C(F)(F)F)c(F)c3)cc2)no1 | 15.6% (inactive) | 
COC(=O)c1c(NC(=O)COC(=O)c2ccc(Cl)cc2[N+](=O)[O-])sc2c1CCCCC2 | 5.18% (inactive) | 
Cc1cnc(-c2ccccc2C(C)C)nc1NCC1CCN(C2COC2)CC1 | -4.9% (inactive) | 
Cc1ccc(S(=O)(=O)Nc2ccccc2C(=O)Nc2nc(-c3ccccc3)co2)cc1 | 2.02% (inactive) | 
Cc1cc(C)nc(NC(=S)N2CCN(c3ccc(S(C)(=O)=O)cc3F)CC2)c1 | 3.9% (inactive) | 
COc1ccc(NC(=O)C(OC(=O)CNC(=O)c2ccccc2)c2ccccc2)c(C)c1 (stereo not drawn) | -1.97% (inactive) | 
Cc1cccc(-c2csc(N3CCC(C(N)=O)CC3)n2)c1 | -0.986% (inactive) | 
CN1CCN(c2cc(-c3nc(Nc4ccc(F)c(F)c4)c4ccccc4n3)ccn2)CC1 | -2.9% (inactive) | 
CN(C(=O)c1cn2c(-c3ccc(C(F)(F)F)cc3)cnc2cn1)c1ccc(C#N)cc1 | 5.29% (inactive) | 
CC(C)c1ccccc1-c1ncc(F)c(NCc2ccc(-c3ccn[nH]3)cc2)n1 | -5.46% (inactive) | 
CC(C)(C)c1ccc(Nc2nc(C#N)nc(NC3CCCC3)n2)cc1 | 0.184% (inactive) | 
NC(=O)c1cccc(-c2noc(-c3ccccc3F)n2)c1 | -6.47% (inactive) | 
Cc1ccc(OCCn2c(CCNC(=O)c3cccc(F)c3)nc3ccccc32)cc1 | 24.4% (inactive) | 
Cc1ccc(-c2ccc(=O)n(CC(=O)NCCC3CC3)n2)cc1 | -16.4% (inactive) | 
O=C(CNC(=O)C1CCCCC1)OC(C(=O)Nc1cc(C(F)(F)F)ccc1Cl)c1ccccc1 (stereo not drawn) | 4.47% (inactive) | 
